The source of these data is publication PMC5540273 (PLoS ONE, 2017).

Among the test systems are PKMYT1; PKN1; PKN2; PLK1; PLK2; PLK3; PLK4; PRKCD; PRKCE; PRKCH; PRKCI; PRKCQ; PRKD1; PRKD2; PRKD3; PRKG1; PRKG2; PRKX.
What all share (details): concentration: 1 μM, replicates: in singlicate; n = 1
The subject of another assay is T1, PKAC-beta.
T1 construct: gene PRKACB

The test system of another assay is T2, PRKR.
T2 construct: gene EIF2AK2
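Also: KINOMEscan kinase panel screen.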

Turning to `CNCc1ccc2nc(NC(=O)c3ccc(C(C)(C)C)cc3)cn2c1`, the “%Inh” value with PKAC-beta stood at 5%; in the assay on PKMYT1 it was 11%; in the assay on PKN1, 8%; in the assay on PKN2, 7%; with PLK1, 2%; in the assay on PLK2, 7%. Besides, the “%Inh” value in the assay on PLK3 is on record as 22%; with PLK4 it was 8%; in the assay with PRKCD, 0%; with PRKCE it was 12%; with PRKCH, 0%; in the assay with PRKCI, 20%. The “%Inh” value in the assay with PRKCQ was 0%; in the assay on PRKD1 it was 30%; in the assay on PRKD2, 2%; in the assay with PRKD3, 12%; with PRKG1 it was 0%; in the assay with PRKG2, 21%. Also, the “%Inh” value in the assay on PRKR was 0%; with PRKX, 9%.

Consider `O=C1NC(=O)C(c2ccc(Cl)cc2)=C1Nc1ccc(O)cc1` [SB-340867], for which the “%Inh” value is on record as 18% in the assay with PKAC-beta; 0% in the assay with PKMYT1; 0% with PKN1; 12% in the assay with PKN2; 0% with PLK1; 0% in the assay on PLK2. Moreover, the “%Inh” value in the assay on PLK3 amounted to 0%; in the assay on PLK4, 0%; with PRKCD, 0%; in the assay with PRKCE it was 1%; in the assay with PRKCH, 0%; with PRKCI it was 0%. The “%Inh” value in the assay with PRKCQ is 0%; in the assay on PRKD1, 0%; in the assay with PRKD2 it was 19%; in the assay on PRKD3, 0%; in the assay with PRKG1 it was 0%; in the assay with PRKG2, 1%. Also, the “%Inh” value with PRKR and with PRKX was 0% throughout.

In the case of `Cn1cncc1-c1cc2c(Nc3ccc(OCc4ccccc4)cc3)ncnc2cn1` [GW281179], the “%Inh” value in the assay with PKAC-beta is 7%; with PKMYT1, 0%; in the assay with PKN1 it was 0%; in the assay with PKN2, 0%; in the assay on PLK1 it was 0%; in the assay with PLK2, 0%. Also, the “%Inh” value amounted to 0% with PLK3; 0% with PLK4; 3% in the assay with PRKCD; 4% with PRKCE; 13% in the assay on PRKCH; 12% in the assay on PRKCI. Besides, the “%Inh” value with PRKCQ worked out at 0%; in the assay with PRKD1 it was 0%; in the assay on PRKD2 it was 2%; with PRKD3, 1%; in the assay with PRKG1 it was 8%; in the assay with PRKG2 it was 100%. Also, the “%Inh” value in the assay on PRKR is reported as 0%; with PRKX it was 15%.

As for `CNc1nc(-c2ccc3c(N)n[nH]c3c2)cc(N2C[C@@H](C(=O)NC3CCCCC3)OC[C@H]2C)n1` [GSK2375584], the “%Inh” value in the assay on PKAC-beta came to 10%; with PKMYT1 it was 0%; in the assay on PKN1 it was 29%; with PKN2, 0%; in the assay with PLK1, 3%; with PLK2 it was 0%. Also, the “%Inh” value in the assay on PLK3 is reported as 1%; in the assay on PLK4 it was 1%; with PRKCD, 8%; in the assay on PRKCE, 8%; with PRKCH, 23%; in the assay on PRKCI it was 18%. Moreover, the “%Inh” value in the assay with PRKCQ is recorded as 0%; in the assay with PRKD1 it was 13%; in the assay on PRKD2, 23%; with PRKD3, 0%; with PRKG1 it was 1%; with PRKG2, 18%. In addition, the “%Inh” value in the assay with PRKR is 4%; with PRKX it was 61%.

Turning to `Cc1cnc(N)c(/C=C/c2cncc(C(=O)NCCc3ccc(Cl)cc3Cl)c2)c1.Cl` [GSK190937], the “%Inh” value was 0% in the assay with PKMYT1; 7% with PKN1; 0% in the assay with PKN2; 0% in the assay on PLK1; 0% with PLK2; 0% in the assay on PLK3. For the same molecule, the “%Inh” value in the assay with PLK4 is recorded as 0%; in the assay with PRKCD it was 8%; in the assay with PRKCE, 21%; in the assay with PRKCH, 31%; with PRKCI, 23%; in the assay with PRKCQ it was 0%. Further, the “%Inh” value in the assay with PRKD1 amounted to 0%; in the assay with PRKD2, 5%; in the assay on PRKD3, 0%; in the assay with PRKG1, 10%; in the assay on PRKG2, 16%; in the assay with PRKR it was 0%. Moreover, the “%Inh” value in the assay on PRKX stood at 19%.

With `CC(=O)c1c(C)c2cnc(Nc3ccc(N4CCNCC4)cn3)nc2n(C2CCCC2)c1=O`, the “%Inh” value in the assay with PKAC-beta is given as 6%; with PKMYT1 it was 23%; in the assay on PKN1 it was 0%; in the assay on PKN2 it was 15%; with PLK1 it was 0%; in the assay on PLK2, 0%. Also, the “%Inh” value with PLK3 worked out at 0%; in the assay with PLK4, 6%; in the assay with PRKCD, 18%; with PRKCE, 55%; in the assay on PRKCH it was 0%; with PRKCI, 5%. Besides, the “%Inh” value worked out at 0% in the assay with PRKCQ; 0% with PRKD1; 0% in the assay with PRKD2; 0% in the assay on PRKD3; 9% in the assay with PRKG1; 0% in the assay with PRKG2. Also, the “%Inh” value in the assay on PRKR and in the assay with PRKX was 0% in each case.

Regarding `COc1ccc(Nc2nccc(-c3ccc(NC(=O)c4cc5cc(F)ccc5[nH]4)cc3)n2)cc1` [GSK1229496], the “%Inh” value in the assay on PKAC-beta is 0%; in the assay with PKMYT1, 0%; in the assay with PKN1 it was 13%; with PKN2, 0%; in the assay on PLK1 it was 0%; in the assay on PLK2, 0%. Also, the “%Inh” value was 0% in the assay with PLK3; 0% with PLK4; 0% in the assay on PRKCD; 6% with PRKCE; 20% with PRKCH; 15% with PRKCI. The “%Inh” value turned out to be 0% with PRKCQ; 0% with PRKD1; 0% in the assay on PRKD2; 100% with PRKD3; 0% with PRKG1; 0% in the assay on PRKG2. The results for the “%Inh” value in the assay on PRKR and with PRKX were 0% and 5%, respectively.

Regarding `COC(=O)c1cccc(NC(=O)NC2CCN(c3ccnc(Nc4ccc(F)cc4)n3)C2)c1` (stereo not drawn) [GSK1379725], the “%Inh” value in the assay with PKAC-beta, in the assay on PKMYT1, with PKN1, with PKN2, with PLK1 and with PLK2 was 0% throughout. Also, the “%Inh” value in the assay with PLK3 was 0%; in the assay on PLK4, 0%; in the assay on PRKCD, 0%; in the assay with PRKCE, 4%; in the assay with PRKCH it was 3%; in the assay on PRKCI, 15%. Further, the “%Inh” value in the assay with PRKCQ amounted to 0%; in the assay with PRKD1, 1%; with PRKD2, 1%; with PRKD3, 0%; in the assay on PRKG1, 0%; in the assay with PRKG2, 0%. Besides, the “%Inh” value in the assay with PRKR and in the assay on PRKX was 0% in each case.

As to `Cc1ccc(NC(=O)Nc2ccc(Cl)c(C(F)(F)F)c2)cc1-c1ccc(C(=O)Nc2ccncc2)cc1` [GSK1398470], the “%Inh” value with PKAC-beta amounted to 0%; in the assay with PKMYT1, 0%; in the assay with PKN1 it was 10%; with PKN2 it was 25%; with PLK1, 0%; with PLK2 it was 0%. Moreover, the “%Inh” value is reported as 0% with PLK3; 0% in the assay on PLK4; 0% with PRKCD; 0% in the assay with PRKCE; 23% in the assay with PRKCH; 0% in the assay with PRKCI. In addition, the “%Inh” value in the assay with PRKCQ is 23%; in the assay with PRKD1, 0%; with PRKD2, 17%; in the assay on PRKD3 it was 13%; in the assay with PRKG1 it was 0%; in the assay on PRKG2, 39%. The “%Inh” value in the assay with PRKR and in the assay with PRKX was 0% each time.

For the molecule `CS(=O)(=O)CCNCc1nc(-c2ccc3ncnc(Nc4ccc5c(cnn5Cc5ccccc5)c4)c3c2)cs1.Cl.Cl` [GW569716], the “%Inh” value is 3% in the assay with PKAC-beta; 6% in the assay on PKMYT1; 0% in the assay on PKN1; 15% with PKN2; 0% in the assay on PLK1; 0% with PLK2. The “%Inh” value with PLK3 came to 0%; with PLK4, 13%; with PRKCD, 0%; with PRKCE, 11%; in the assay on PRKCH, 11%; with PRKCI, 23%. The “%Inh” value in the assay with PRKCQ was determined as 0%; in the assay on PRKD1, 4%; in the assay with PRKD2 it was 0%; with PRKD3, 0%; in the assay with PRKG1 it was 0%; with PRKG2 it was 0%. Further, the “%Inh” value in the assay with PRKR and with PRKX was 0% throughout.

`CS(=O)(=O)CCNCc1nc(-c2ccc3ncnc(Nc4ccc(OCc5ccccc5)c(Cl)c4)c3c2)cs1.Cl` [GW582764]: the “%Inh” value in the assay with PKAC-beta is given as 2%; with PKMYT1, 0%; in the assay on PKN1, 0%; with PKN2 it was 0%; in the assay with PLK1, 0%; with PLK2, 0%. The “%Inh” value with PLK3 is recorded as 0%; with PLK4, 0%; in the assay on PRKCD it was 0%; in the assay with PRKCE, 6%; in the assay on PRKCH it was 2%; in the assay on PRKCI it was 39%. Further, the “%Inh” value is 3% in the assay on PRKCQ; 2% with PRKD1; 0% in the assay on PRKD2; 100% in the assay with PRKD3; 0% in the assay on PRKG1; 1% in the assay on PRKG2. In addition, the “%Inh” value with PRKR and in the assay on PRKX was 0% each time.
